Compounds without any hit were thinned out: in the full panel of roughly 83,000, 20% have a hit.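 Single-dose data. Exposure time 48 hours. Values below 10 considered active.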 Values without a mark were called inactive. Activity calls are given as the source filed them.

The text below walks through data of PubChem BioAssay (NCI).

The first experiment deals with UACC-257 melanoma. Nature of the experiment: NCI-60 one-dose screen, 48 h (100 = growth as untreated, 0 = no growth, -100 = all killed). The settings on record: 10 µM unless noted.
Turning to `Fc1cc2c(cc1Cl)N(c1ncnc3ccc(-c4cnc5[nH]ncc5c4)cc13)CC2`, the growth was 86.3%.
The same measure, in the same setting: to `COc1ccccc1NC(=O)Cn1cc(CN2CCN(c3ccnc4cc(Cl)ccc34)CC2)nn1` belongs 106%.
The same measure, in the same setting: to `COc1cc(CNC(=O)CCCC/C=C/C(C)C)ccc1OCc1nnc(Nc2ccc([N+](=O)[O-])cc2)o1` belongs 77.6%; to `O=C(NCCCN1CCOCC1)c1cccc(N2C(=O)/C(=C/c3ccc(F)cc3)SC2=S)c1`, 97.2%; to `O=C(CSc1nnc2n1S(=O)(=O)c1ccccc1N2c1ccccc1)Nc1nc2ccc(F)cc2s1`, 111%.
The same measure, in the same setting: to `N#Cc1nc(-c2ccccc2)oc1S(=O)(=O)N1CCOCC1` belongs 92.8%.
Turning to `CC(C)c1ccc(COCc2cc(CN3CCCC3)c(O)c3ncccc23)cc1`, the growth was -12.8% (active).
Same read-out and setting: to `Cc1cc(N)c2cc(NC(=O)/C=C\c3ccccc3Cl)ccc2n1` belongs -49.2% (active).
Same read-out and setting: to `COc1ccc(Cc2cc(-c3ccccc3)nn(Cc3ccccc3)c2=O)cc1OC` belongs 34.4%; to `O=C1/C(=C/c2ccc(F)cc2)COc2ccc(O)cc21`, 107%.
As to `CCOP(=O)(OCC)c1nc(-c2ccccc2)oc1NCc1cccnc1`, the growth is 109%.
On the same count and under the same terms, to `C/C(=C(/c1ccc(Cl)cc1)c1ccc(OCCN2CCCC2)cc1)c1ccc(Cl)cc1` belongs 98.6%; to `CC(C)=CCC[C@](C)(O)[C@H]1CC[C@]2(C)[C@@H]1CC[C@@H]1[C@@]3(C)Cc4nccnc4C(C)(C)[C@@H]3CC[C@]12C`, 75.7%; to `CC1=Nc2cnc(Nc3ccc(OCCN4CCCC4)cc3)nc2Nc2ccccc21`, 89.3%.

The test system of the next experiment is M14 melanoma. The description is as above. The settings on record: 10 µM unless noted.
`CCSc1nc(NC)c2cc(-c3ccc(C(F)(F)F)cc3)ccc2n1`: the growth is 96.5%.
Same read-out and setting: to `Cc1nc(-c2ccccc2)cc2c(O)c(C(=O)NN)[nH]c(=O)c12` belongs 101%; to `Cc1ccc(S(=O)(=O)N2CCCC2CO)cc1` (stereo not drawn), 95.1%; to `CCOC(=O)c1cc(-c2ccc([N+](=O)[O-])cc2)n(-c2ccc(C(=O)O)c(O)c2)c1C`, 90%.
On the same count and under the same terms, to `COc1cc(CNS(=O)(=O)c2ccc(C)cc2)ccc1OCc1cn(-c2ccc(Br)cc2)nn1` belongs 106%; to `O=C(/C=C/c1ccccc1)c1cccc(OCCCOc2cccc(C(=O)/C=C/c3ccccc3)c2)c1`, 95%; to `C=CCc1c(O)c(C(=O)/C=C/c2ccc(Cl)cc2)c(OC)c2ccoc12`, 58.3%.
The same measure, in the same setting: to `COc1ccc(-c2nc3c(c(-c4ccccc4)nn3-c3ccccc3)c(-c3ccc(N4CCOCC4)cc3)c2C#N)cc1` belongs 101%; to `O=C1/C(=C/c2ccc(Cl)cc2)COc2ccc(O)c(O)c21`, 30.9%.
On to `CN(C)c1ccc(Nc2cc(-c3cccc(OC(F)(F)F)c3)nc3ccc(N4CCCC4)cc23)cc1`, for which the growth is -76.3% (active).
The same measure, in the same setting: to `O=C(c1ccc(-c2nc(CSc3nc4ccccc4s3)no2)cc1)N1CCSCC1` belongs 79.9%.
Still for that read-out and setting: to `N=C(N)c1ccc(-c2ccc(-c3ccc(Cl)cc3)s2)nc1` belongs 17.9%; to `COC(=O)c1c2c(c(C)[n+]([O-])c1C)C(=O)C=C(NCc1ccc(OC)cc1)C2=O`, -84.6% (active).
In the case of `O=C1/C(=C/c2ccc(Cl)cc2)COc2ccc(O)cc21`, the growth was 86%.
Regarding `Cc1cccc2c1NC(=O)C2(c1ccc(O)cc1)c1ccc(O)cc1`, the growth is 94.4%.
Same read-out and setting: to `CN1CCN(Cc2ccc3c(NNC(=O)c4ccccc4)nc4cc(F)ccc4n23)CC1` belongs 3.61% (active).
The same measure, in the same setting: to `COc1ccc2[nH]cc(-c3nc(-c4cn(C)c5c(Cl)nccc45)cs3)c2c1` belongs 14%; to `O=C(CCc1nnc(Cn2cnc3nc[nH]c3c2=O)o1)c1nc2ncccc2[nH]1`, 96.5%.
With `CC1=Nc2cnc(Nc3ccc(OCCN4CCCCC4)cc3)nc2Nc2ccccc21`, the growth is 50.6%.
Turning to `Cc1nc2ncnc(Cl)c2[nH]1`, the growth was 88.8%.
Regarding `CC(C)(C)[Si](C)(C)O[C@H]1C(=O)C=CN2CC=C[C@@H]12`, the growth is 108% [100 µM].
For `c1cnc2[nH]cc(-c3csc(-c4cn(CCCN5CCOCC5)c5ccccc45)n3)c2c1`, the growth is 14.5%.
In the case of `Cc1ccccc1Cn1cnc2ccc(-c3cc(NC(=O)c4ccc(NC5CCN(C)CC5)cc4)n[nH]3)cc21`, the growth was 82.9%.
In the case of `COC(C(=O)[C@@H](O)[C@@H](C)O)[C@@H]1Cc2cc3cc(O[C@H]4C[C@@H](O[C@H]5C[C@@H](O)[C@H](O)C(C)O5)[C@H](O)C(C)O4)cc(O)c3c(O)c2C(=O)[C@H]1O[C@H]1C[C@@H](O[C@H]2C[C@@H](O[C@H]3C[C@@H](OC)[C@H](O)C(C)O3)[C@@H](O)C(C)O2)[C@H](O)C(C)O1` (stereo partly drawn), the growth is 57.2%.
